Test systems include SR leukemia; RPMI-8226 leukemia; OVCAR-8 ovarian; OVCAR-5 ovarian; OVCAR-4 ovarian; SK-OV-3 ovarian; IGROV1 ovarian; OVCAR-3 ovarian; HS 578T breast; NCI/ADR-RES ovarian; T-47D breast; BT-549 breast; MDA-MB-435 melanoma; SW-620 colon; MCF7 breast; HCT-116 colon; HCC-2998 colon; KM12 colon.
Assay in all cases: NCI-60 one-dose screen, 48 h (100 = growth as untreated, 0 = no growth, -100 = all killed)
Common to all, as to settings: 10 µM

The text below walks through data of PubChem BioAssay (NCI).

This is part of a sample that, as a whole, favours compounds with a hit. Of some 83,000 tested, about 20% had one in any assay.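 Percent growth is the endpoint: 0 to 100 indicates growth inhibition (40 means 60% inhibition), 0 means no net growth, and negative values indicate cell death.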 Calls of active or inactive are those of the source. Rule for the calls: active = growth percent below 10; inactive = the rest.

As for `CCCCCCCCCCSC(=N)N` (tested in a mixture with another compound), the growth is -26.7% (active) in the assay on SR leukemia; 38% (inactive) in the assay with RPMI-8226 leukemia; 81.6% (inactive) in the assay with OVCAR-8 ovarian; 101% (inactive) in the assay on OVCAR-5 ovarian; 90% (inactive) in the assay with OVCAR-4 ovarian; 85.9% (inactive) with SK-OV-3 ovarian. The growth with IGROV1 ovarian was 68% (inactive); in the assay with OVCAR-3 ovarian, 76.1% (inactive); in the assay on HS 578T breast, 81.9% (inactive); with NCI/ADR-RES ovarian, 82.5% (inactive); in the assay with T-47D breast it was 28% (inactive); with BT-549 breast it was 75% (inactive). Further, the growth in the assay with MDA-MB-435 melanoma was 79.6% (inactive); with SW-620 colon, 38.6% (inactive); with MCF7 breast, 36.6% (inactive); in the assay with HCT-116 colon, 55.6% (inactive); in the assay on HCC-2998 colon it was -57.9% (active); with KM12 colon, 45.3% (inactive).
For `CCCCCCCC/C=C/CCCCCCCCC1=NCCN1CCO`, the growth with SR leukemia is -8.86% (active); with RPMI-8226 leukemia, 52.7% (inactive); in the assay on OVCAR-8 ovarian, 74.9% (inactive); in the assay with OVCAR-5 ovarian it was 95.2% (inactive); with OVCAR-4 ovarian it was 81.7% (inactive); in the assay on SK-OV-3 ovarian, 97.8% (inactive). For the same molecule, the growth in the assay with IGROV1 ovarian is 63.8% (inactive); in the assay on OVCAR-3 ovarian, 83.1% (inactive); with HS 578T breast, 81% (inactive); with NCI/ADR-RES ovarian it was 81.1% (inactive); in the assay with T-47D breast, 79.7% (inactive); in the assay with BT-549 breast, 83.1% (inactive). The growth in the assay on MDA-MB-435 melanoma is 68.9% (inactive); in the assay on SW-620 colon, 40% (inactive); in the assay with MCF7 breast, 71.2% (inactive); in the assay with HCT-116 colon it was 7.94% (active); in the assay with HCC-2998 colon it was 97.8% (inactive); in the assay with KM12 colon, 62.5% (inactive).
Turning to `CC1(CO)CCCC12OCCO2` (centres undefined), the growth was 93.3% (inactive) in the assay on SR leukemia; 100% (inactive) in the assay on RPMI-8226 leukemia; 106% (inactive) with OVCAR-8 ovarian; 97.3% (inactive) in the assay on OVCAR-5 ovarian; 111% (inactive) in the assay on OVCAR-4 ovarian; 111% (inactive) in the assay on SK-OV-3 ovarian. Also, the growth in the assay with IGROV1 ovarian is 104% (inactive); with OVCAR-3 ovarian, 108% (inactive); with HS 578T breast, 119% (inactive); with NCI/ADR-RES ovarian, 113% (inactive); with T-47D breast, 111% (inactive); with BT-549 breast, 99.9% (inactive). The growth is 92.8% (inactive) in the assay with MDA-MB-435 melanoma; 108% (inactive) in the assay with SW-620 colon; 95.2% (inactive) in the assay on MCF7 breast; 105% (inactive) in the assay on HCT-116 colon; 111% (inactive) with HCC-2998 colon; 112% (inactive) in the assay with KM12 colon.
For the molecule `Cc1ccc(-n2nnc3c(sc4ccccc43)c2=O)cc1`, the growth in the assay with SR leukemia is 75.1% (inactive); with RPMI-8226 leukemia, 46.1% (inactive); in the assay on OVCAR-8 ovarian, 50% (inactive); in the assay on OVCAR-5 ovarian it was 90.3% (inactive); with OVCAR-4 ovarian it was -23.6% (active); with SK-OV-3 ovarian it was 9.88% (active). The growth in the assay on IGROV1 ovarian was 23.5% (inactive); in the assay with OVCAR-3 ovarian, 37.1% (inactive); with HS 578T breast, 23% (inactive); in the assay with NCI/ADR-RES ovarian, 53.7% (inactive); with T-47D breast, 64.2% (inactive); in the assay on BT-549 breast, 81.4% (inactive). Besides, the growth with MDA-MB-435 melanoma is 59% (inactive); in the assay with SW-620 colon it was 58.6% (inactive); in the assay on MCF7 breast it was 81.2% (inactive); with HCT-116 colon it was 3.11% (active); in the assay with HCC-2998 colon, 70.8% (inactive); with KM12 colon, 25.3% (inactive).
Turning to `N#Cc1ccc(-n2cnc(NC(=O)[C@H]3CCN(C#N)C3)c2)cc1`, the growth is 6.48% (active) with SR leukemia; 16.2% (inactive) with RPMI-8226 leukemia; 15.5% (inactive) with OVCAR-8 ovarian; 23.8% (inactive) with OVCAR-5 ovarian; 28.9% (inactive) in the assay with OVCAR-4 ovarian; 62.5% (inactive) with SK-OV-3 ovarian. Also, the growth is 20.8% (inactive) in the assay on IGROV1 ovarian; 11.4% (inactive) in the assay with OVCAR-3 ovarian; 19.2% (inactive) in the assay on HS 578T breast; 36.6% (inactive) with NCI/ADR-RES ovarian; -9.28% (active) in the assay with T-47D breast; 18.5% (inactive) in the assay on BT-549 breast. The growth in the assay on MDA-MB-435 melanoma was 16.2% (inactive); in the assay on SW-620 colon it was 16.6% (inactive); in the assay with MCF7 breast it was 4.82% (active); in the assay with HCT-116 colon, 5.34% (active); in the assay with HCC-2998 colon, 38.5% (inactive); in the assay on KM12 colon, 8.31% (active).
Turning to `COc1cc(OC)cc(-c2n/c(=C\c3c(O)[nH]c4ccc(OC)cc34)cc3c2=Nc2ccccc2-3)c1`, the growth with SR leukemia was 9.3% (active); with RPMI-8226 leukemia, 77.8% (inactive); with OVCAR-8 ovarian, 72.7% (inactive); in the assay with OVCAR-5 ovarian, 122% (inactive); in the assay on OVCAR-4 ovarian, 15.3% (inactive); in the assay on SK-OV-3 ovarian, 126% (inactive). In addition, the growth in the assay on IGROV1 ovarian was 86.5% (inactive); in the assay with OVCAR-3 ovarian it was 94.6% (inactive); in the assay with HS 578T breast, 95.3% (inactive); with NCI/ADR-RES ovarian, 69.4% (inactive); in the assay with T-47D breast, 109% (inactive); in the assay with BT-549 breast it was 92.3% (inactive). Moreover, the growth is 67.2% (inactive) with MDA-MB-435 melanoma; 46.9% (inactive) with SW-620 colon; -64.9% (active) in the assay with MCF7 breast; 13.7% (inactive) in the assay with HCT-116 colon; 22.2% (inactive) in the assay on HCC-2998 colon; -49.8% (active) in the assay on KM12 colon.
Consider `Fc1ccc(Nc2ccnc(N3CCN(c4ccnc5cc(Cl)ccc45)CC3)n2)cc1`, for which the growth with SR leukemia is 31% (inactive); in the assay with RPMI-8226 leukemia it was 23.9% (inactive); in the assay with OVCAR-8 ovarian, 36.6% (inactive); in the assay on OVCAR-5 ovarian, 55.9% (inactive); in the assay on OVCAR-4 ovarian, 33.1% (inactive); in the assay with SK-OV-3 ovarian, 56% (inactive). The growth was 43.7% (inactive) with IGROV1 ovarian; 44.1% (inactive) with OVCAR-3 ovarian; 61.4% (inactive) in the assay with HS 578T breast; 44.1% (inactive) with NCI/ADR-RES ovarian; -0.414% (active) with T-47D breast; 75.1% (inactive) in the assay on BT-549 breast. The growth in the assay with MDA-MB-435 melanoma was 48.6% (inactive); with SW-620 colon it was 63.2% (inactive); in the assay with MCF7 breast it was 19.2% (inactive); in the assay on HCT-116 colon, 15.4% (inactive); in the assay with HCC-2998 colon it was 62.6% (inactive); in the assay with KM12 colon it was 42.1% (inactive).
`CCCCn1c(=O)[nH]c(N)c(C(c2ccc(Cl)cc2)c2c(N)[nH]c(=O)n(CCCC)c2=O)c1=O`: the growth in the assay with SR leukemia is 24.2% (inactive); in the assay with RPMI-8226 leukemia it was 25.5% (inactive); in the assay on OVCAR-8 ovarian, 46.7% (inactive); in the assay with OVCAR-5 ovarian, 87.8% (inactive); in the assay on OVCAR-4 ovarian it was 42.7% (inactive); in the assay on SK-OV-3 ovarian it was 56.5% (inactive). In addition, the growth is 46% (inactive) with IGROV1 ovarian; 27.2% (inactive) in the assay on OVCAR-3 ovarian; 50.6% (inactive) in the assay on HS 578T breast; 103% (inactive) in the assay on NCI/ADR-RES ovarian; 21% (inactive) with T-47D breast; 49.8% (inactive) with BT-549 breast. The growth with MDA-MB-435 melanoma was 31.1% (inactive); with SW-620 colon, 64.2% (inactive); in the assay with MCF7 breast, 21.1% (inactive); in the assay with HCT-116 colon, 27.3% (inactive); in the assay on HCC-2998 colon, 54.7% (inactive); in the assay with KM12 colon it was 35.3% (inactive).
